GDH-TPI counter-1: inhibits GDH-TPI coupling enzymes, artifact for Mtb FBA screen | GDH-TPI coupled enzyme counterscreen, NADH absorbance | inhibition, % at 4.8 µM | 1.2% of 360,000 active | AID 588335; in the data active = inhibition above about 30%;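 also: 0% = DMSO wells and 100% = wells lacking the enzyme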
Rv3671c protease: Rv3671c (M. tuberculosis) protease inhibition; P9WHR9; inhibition, % at 5.96 µM; 0.048% of 320,000 active; AID 2606; in the data active = inhibition above about 38%;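 also: extracellular domain of Rv3671c used as enzyme; 0% = enzyme with DMSO and 100% = no enzyme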
FBA Mtb inh: inhibits M. tuberculosis FBA enzyme | purified M. tuberculosis FBA, fluorescence read-out | 2.3% of 360,000 active | inhibition, % at 1 µM;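 also: 0% = vehicle and 100% = reference inhibitor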
Mtb bLac sens: beta-lactam sensitization of Mtb H37Rv; M. tuberculosis H37Rv growth with meropenem, percent inhibition; inhibition, % at 25 µM; 0.27% of 330,000 active; AID 434955; call rule not given here;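 also: growth measured after seven days incubation then overnight dye step; 0% = bacteria only wells and 100% = bacteria with antibiotic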
FadD28 binding: M. tuberculosis FadD28 bisubstrate binding inhibition. FadD28 bisubstrate probe binding, fluorescence polarization. inhibition, % at 12.5 µM. 0.22% of 360,000 active; in the data active = inhibition above about 8.5%, passing the limit was not always enough
Mtb UGM inh: inhibitors of M. tuberculosis UDP-galactopyranose mutase. purified UGM, fluorescence polarization probe displacement. inhibition, % at 10 µM. 0.06% of 320,000 active. AID 504406; in the data active = inhibition above about 10%, passing the limit was not always enough
Target sequence (P9WIQ1 whole entry, looked up): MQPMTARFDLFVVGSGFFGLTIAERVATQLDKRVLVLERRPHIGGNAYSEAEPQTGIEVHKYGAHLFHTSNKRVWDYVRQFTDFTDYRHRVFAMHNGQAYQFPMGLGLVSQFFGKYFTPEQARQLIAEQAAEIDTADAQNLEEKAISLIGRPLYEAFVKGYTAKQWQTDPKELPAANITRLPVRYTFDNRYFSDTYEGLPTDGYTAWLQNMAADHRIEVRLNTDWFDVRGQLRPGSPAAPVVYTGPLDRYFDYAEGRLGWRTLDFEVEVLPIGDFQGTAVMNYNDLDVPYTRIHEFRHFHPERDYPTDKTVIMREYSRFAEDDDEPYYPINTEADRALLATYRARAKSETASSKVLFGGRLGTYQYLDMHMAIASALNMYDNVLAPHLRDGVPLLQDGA
Mtb FBA confirm: confirmation of M. tuberculosis fructose-bisphosphate aldolase inhibitors | AID 651616 | shares compounds with FBA Mtb inh | inhibition, % at 1 µM | 78% of 5,600 active | purified M. tuberculosis FBA, fluorescence read-out;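 also: 0% = vehicle wells and 100% = reference inhibitor wells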
GDH-TPI counter-2: GDH-TPI inhibition counter-screen for FBA inhibitors; 81% of 5,600 active; inhibition, % at 1 µM; shares compounds with FBA Mtb inh; GDH-TPI coupled enzyme counterscreen, fluorescence; in the data active = inhibition above about 10%
Numbers without * were called inactive; x = no result given; + = active, no number. Compounds with a hit are over-represented: about 3.7% of the library has one in this group of screens. Rule as the data show it, unless noted: active = inhibition above about 27%; inactive = the rest.

SMILES	GDH-TPI counter-1	Rv3671c protease	FBA Mtb inh	Mtb bLac sens	FadD28 binding	Mtb UGM inh	Mtb FBA confirm	GDH-TPI counter-2
CC(=O)Nc1cncc(-c2cnn(CC(C)C)c2)n1	25	x	61*	x	-2	x	50*	51*
CCOC(=O)COc1nc2c(c(-c3ccco3)c1C#N)CCc1ccccc1-2	5	-8	30*	47	-4	2	25	14*
COc1ccc(C2Nc3ccccc3C(=O)N2Cc2ccco2)cc1COc1ccc(NC(C)=O)cc1 (stereo unspecified)	12	-6	41*	-6	0	2	3	-4
O=C(Nc1ccc(Br)c2ccccc12)c1ccc2ccccc2c1O	12	7	31*	5	-3	-1	-34	-29
CNC(=O)C1Cc2c(-c3ccc4c(c3)OCO4)ccnc2O1 (stereo unspecified)	6	x	60*	x	0	x	97*	77*
CN(C)c1ccc(/C=N/O)cc1	7	3	3	-6	-5	-2	x	x
Cc1ccccc1-c1coc2cc(O)ccc2c1=O	20	-15	48*	-4	0	1	97*	81*
Cc1ccc(NC(=O)COC(=O)Cc2cccs2)cc1S(=O)(=O)N1CCOCC1	-9	-1	4	-10	4	2	x	x
c1ccc(-c2nnc(-c3ccco3)o2)cc1	4	-8	42*	-2	0	-1	64*	49*
CCCCCn1c(N)c(C(=O)NCCN2CCOCC2)c2nc3ccccc3nc21	8	4	65*	78	-6	0	+	+
Cc1ccc(-c2nc(C#N)c(NCc3ccco3)o2)cc1	11	-7	92*	38	1	x	54*	41*
CC(Oc1ccc2c(c1)c1ccnc3c4ccccc4c(=O)n2c13)C(=O)NCCN1CCOCC1 (stereo unspecified)	15	-8	44*	70	-9	3	136*	117*
Cc1ccc2nc(-c3ccc(O)cc3)c(Nc3ccc4c(c3)OCCO4)n2c1	2	4	36*	2	-6	-2	+	162*
CCCCc1cc(=O)oc2cc(C)cc(OC(C)C(=O)NCc3ccncc3)c12 (stereo unspecified)	1	7	42*	-5	0	-1	109*	76*
COC(=O)C1=CN(Cc2cccs2)C=C(C(=O)OC)C1c1cccc(OC)c1OC	9	-6	53*	6	-1	-3	82*	75*
Nc1c(C(=O)OCC2CCCO2)c2nc3ccccc3nc2n1C1CCCCC1 (stereo unspecified)	8	-21	14	2	-2	0	x	x
CCC(=O)Nc1c(-c2ccc3ccccc3c2)nc2ccccn12	15	-5	50*	0	0	-1	62*	75*
Cc1cc(CNC(=O)COC(=O)c2ccc(Cl)c(N)c2)cc(C)c1O	9	-16	8	-8	-3	0	x	x
CN(C)c1ncnc2c1ncn2[C@H]1CN(CCN2CCOCC2)C[C@@H](CO)O1	8	x	1	x	-2	x	x	x
CCCSc1ccccc1C(=O)N1CCN(C(=O)c2ccco2)CC1	12	0	55*	2	0	-1	+	+
Cc1ccc(S(=O)(=O)N2CCCC2C(=O)Nc2nccs2)cc1 (stereo unspecified)	10	5	3	5	-1	-1	x	x
O=C(NCCCN1CCOCC1)c1cc2c([nH]c3ccccc32)c(-c2cccc(Br)c2)n1	6	-8	21	96	-14	0	x	x
CC1(C(=O)NS(=O)(=O)Cc2ccccc2)CCN1C(=O)CCc1ccccc1 (stereo unspecified)	8	x	-2	x	0	x	x	x
Cc1nc2ccccn2c1-c1nnco1	3	-2	36*	4	0	-2	5	-4
CCC(=O)Nc1c(S(=O)(=O)c2ccccc2)c2nc3ccccc3nc2n1C(C)c1ccccc1 (stereo unspecified)	27	-22	73*	2	2	1	73*	68*
SMILES	GDH-TPI counter-1	Rv3671c protease	FBA Mtb inh	Mtb bLac sens	FadD28 binding	Mtb UGM inh	Mtb FBA confirm	GDH-TPI counter-2
O=C(O)c1ccccc1C(=O)NCc1ccc(F)cc1	4	-8	1	-9	0	2	x	x
O=C(NC1CCS(=O)(=O)C1)c1cc2c(=O)n3ccccc3nc2n1Cc1ccccc1 (stereo unspecified)	22	x	102*	x	-3	x	+	196*
COc1ccc(S(=O)(=O)N(C)C[C@H]2Oc3ccc(NC(=O)Nc4ccc(C(F)(F)F)cc4)cc3C(=O)N([C@H](C)CO)C[C@@H]2C)cc1	10	-231	-1	93	-2	2	x	x
COCCNC(=O)C1CCCN(C(=O)c2ccc(C(F)(F)F)nc2C)CC1 (stereo unspecified)	-5	x	4	x	0	x	x	x
Cc1coc2c1c(C)cc1oc(=O)c(CC(=O)NCC(=O)NCC(=O)O)c(C)c12	20	x	93*	4	-2	1	+	+
CCc1ccc(-c2cc(C(=O)NN3CCOCC3)c3ccccc3n2)s1	9	1	89*	-9	1	1	44*	35*
CC(O)(c1cccnc1)c1nc(-c2cccc3cccnc23)cs1 (stereo unspecified)	15	x	14	x	-2	x	x	x
CC(OC(=O)c1ccccc1NCCO)C(=O)NCC(=O)Nc1ccc(F)c(F)c1F (stereo unspecified)	0	-8	91*	-24	-3	4	128*	97*
CC1=C(C(=O)N(C(C)C)C(C)C)CC(CC(=O)NCCc2ccccn2)C(=O)N1CCCN1CCCC1=O (stereo unspecified)	x	x	2	x	-2	x	x	x
Cc1ccc2cccc(OC(=O)c3c(F)cccc3Cl)c2n1	x	x	1	x	-1	x	x	x
COc1cc(Cl)ccc1OC1(C)CCN(Cc2c(F)cccc2F)C1 (stereo unspecified)	8	x	1	x	0	x	x	x
COCC(=O)N(C)[C@H]1C[C@H]2c3[nH]c4ccccc4c3CCN2C(=O)[C@H]1[C@H](C)O	-3	x	12	x	-3	x	x	x
COc1ccc(N2CCN(C(=O)C3CCCN(c4ncnc5c4nc4n5CCCCC4)C3)CC2)cc1 (stereo unspecified)	1	-8	2	0	-1	0	x	x
O=C(c1cc2c(ccc3ccccc32)oc1=O)N1CCN(CCO)CC1	26	-2	53*	5	1	1	63*	62*
O=C1Nc2ccc(S(=O)(=O)NCC3CCCO3)c3cccc1c23 (stereo unspecified)	3	-7	50*	-6	0	0	47*	31*
CCOC(=O)N(NC(=O)C(O)(C(C)C)C(C)C)c1ccccc1	7	-1	101*	-1	1	1	47*	55*
COc1ccc2c(c1)C(C)(Cc1ccc(C(=O)c3ccccc3)cc1)C(=O)N2 (stereo unspecified)	13	x	3	x	-2	x	x	x
